For the test, the system named is Purinergic P2X (rabbit). Kind of test: PubChem AID 1788. To be noted: MDS Pharma lead profiling panel, radioligand binding, at 10 µM, active compounds read high.

Molecules are shown by their SMILES. Unmarked numbers belong to inactive results. How the calls were made is not given here.

Here are results for one compound from PubChem BioAssay AID1788 (Vanderbilt High Throughput Screening Facility, 2009).

As to `CCOC(=O)N1CCC(NCCNC(=O)c2ccccc2C)CC1`, the inhibition is 2%.

For orientation: inhibition means the relative decrease from the control value, in per cent.
